# About 4,300 (8.3%) of roughly 52,000 compounds were called active. The sample as a whole holds a higher share of actives than the screen did. Unmarked numbers belong to inactive results. Cut-off read from the data, not from the text of the source: active = survival mostly below about 52% (no sharp cut-off); inactive = mostly above about 56%.
# System: DeltatarO mutant
# Test: S. aureus survival, RN4220 and DeltatarO strains – OD600, teichoic acid synthesis inhibitors, primary screen (AID 463173)
# Details: S. aureus RN4220 wild type/DeltatarO growth, OD600, 18 h, stronger effect = lower value, screened at 18.75 µg/mL (by protocol)
row,Structure (SMILES),survival
1,CC(C(=O)Nc1ccccc1C(F)(F)F)n1nnc2sc3c(c2c1=O)CCCC3 (configuration not stated),81%
2,O=C(NC1CC(=O)N(c2ccccc2)C1)c1ccc(Br)o1 (configuration not stated),87%
3,COC(=O)c1cnn(-c2ccc(C(=O)Nc3ccc(C(C)=O)cc3)cc2)c1N,63%
4,COC(=O)c1ccc(Cl)cc1NC(=O)NCCc1c(C)nn(C)c1C,81%
5,CCCCS(=O)(=O)c1oc(-c2cccs2)nc1S(=O)(=O)c1ccc(F)cc1,56%
6,CCCCSc1nnc2n(-c3cccc(C)c3)c(=O)c3c4c(sc3n12)CCCC4,1% (active)
7,Cc1ccccc1OCC(=O)Nc1ccc(-c2nc3ncccc3o2)cc1,60%
8,CCC(=O)N1CCc2cc(Br)cc(S(=O)(=O)NCc3ccccc3)c21,66%
9,O=C(Nc1cccc(Br)c1)c1cc(-c2ccc3c(c2)OCCO3)on1,47%
10,O=C(NCc1ccco1)C(c1ccccc1)N(C(=O)Cn1nnc2ccccc21)C1CCCC1 (configuration not stated),105%
11,COc1ccc(C(=O)/C=C/c2cn(CC(O)CN(CC(C)C)CC(C)C)c3ccccc23)cc1 (configuration not stated),58%
12,COc1ccc(NC(=O)CSc2oc(-c3ccc(C)cc3)nc2S(=O)(=O)c2ccc(C)cc2)c(OC)c1,60%
13,COc1cc(C2c3c(-c4ccccc4O)n[nH]c3C(=O)N2CCO)ccc1OCc1ccccc1 (configuration not stated),77%
14,Cc1ccc(C(=O)N2CCc3cc(CNC(=O)COc4ccccc4)ccc32)cc1,89%
15,CCOc1ccc(CCNC(=O)c2cc3sc(CC)cc3n2C)cc1OCC,55%
16,COc1ccc(C2C(C(=O)Nc3ccccc3)=C(C)Nc3nc(SCC(=O)c4ccc(C)cc4)nn32)cc1 (configuration not stated),71%
17,COc1cc(OC)c(NC(=O)NCc2ccc3c(c2)CCN3C(C)=O)cc1Cl,124%
18,COc1ccc(Cn2c(CCC(=O)Nc3cccc(OC)c3)nc3cccnc32)cc1,68%
19,Cc1ccccc1CN1C(=O)c2ccccc2Sc2ccc(C(=O)NCCc3ccccc3)cc21,101%
20,Cc1ccc(C)c(CN2CCCN(Cc3ccc(F)cc3)S2(=O)=O)c1,-5% (active)
21,Cc1ccc(CC(=O)N(Cc2nc(-c3ccc(C)cc3)no2)C(C)C)cc1,-4% (active)
22,O=C(c1cccs1)N1CCCc2cc(NS(=O)(=O)c3cc(F)ccc3F)ccc21,73%
